PostGolgi yeast – growth inhibition of a yeast mutant, post-Golgi transport screen; post-Golgi transport phenotypic cell assay; inhibition, % at 10 µM; actives 0.9% (n = 98,000);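 further: yeast cells grown in 1536-well plates; yeast grown about 18 h at 30C before absorbance read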
CYP2C9 inh – human CYP2C9 inhibition. P11712. CYP2C9 Supersomes, luciferin-H conversion, luminescence. inhibition, % at 5 µM. actives 20% (n = 96,000). AID 777;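 active means blocking of liver enzyme CYP2C9 beyond about 50% at 5 µM, limit read from the data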
PostGolgi ctrl – growth of the yeast control strain, post-Golgi counter-screen; efflux-deficient yeast background strain, growth absorbance A615, 16 h; inhibition, % at 10 µM; actives 5% (n = 98,000); AID 738
CYP2C9 act – CYP2C9 (human) activation; recombinant CYP2C9, luciferin-H conversion, luminescence; active compounds read high; factor 1 = untreated enzyme, 0 = blocked; activation factor at 5 µM; actives 1.4% (n = 96,000); AID 1024;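 active means activation factor of 2 or more for CYP2C9 at a 5 µM dose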;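 further: 0 = sulfaphenazole-blocked wells and 1 = vehicle-only wells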
CYP2C19 act – increases human CYP2C19 enzyme activity; P33261; recombinant CYP2C19, luciferin-H EGE luminescence; active compounds read high; 0 = fully inhibited enzyme, 1 = untreated enzyme; activation factor at 5 µM; 96,000 tested, under 10 active;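 active means activation factor of at least 2 at 5 µM in the primary screen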;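 further: 0 = wells with 2.5 mM tranylcypromine and 1 = vehicle-only wells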
Target sequence (P33261 whole entry, looked up): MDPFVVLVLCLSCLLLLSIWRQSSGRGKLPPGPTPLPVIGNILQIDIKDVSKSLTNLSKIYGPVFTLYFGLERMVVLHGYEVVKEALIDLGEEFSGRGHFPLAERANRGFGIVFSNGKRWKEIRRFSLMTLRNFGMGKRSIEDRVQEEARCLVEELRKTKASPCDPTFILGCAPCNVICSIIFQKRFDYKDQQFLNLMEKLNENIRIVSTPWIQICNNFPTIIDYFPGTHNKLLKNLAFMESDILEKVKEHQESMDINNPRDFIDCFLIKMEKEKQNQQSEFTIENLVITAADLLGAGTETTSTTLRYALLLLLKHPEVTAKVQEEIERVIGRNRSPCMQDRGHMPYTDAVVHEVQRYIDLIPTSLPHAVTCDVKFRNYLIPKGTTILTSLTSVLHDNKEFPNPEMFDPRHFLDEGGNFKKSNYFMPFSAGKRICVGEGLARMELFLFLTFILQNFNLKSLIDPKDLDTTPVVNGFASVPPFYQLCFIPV
CYP2C19 inhib – human CYP2C19 inhibition; P33261; CYP2C19 Supersomes, luciferin-H EGE luminescence, 30 min; inhibition, % at 5 µM; actives 21% (n = 96,000);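 active means CYP2C19 inhibition above a set limit at 5 µM in the primary screen, cut at about 50% in these data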;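 further: plate controls were negative control wells for no effect and 2.5 mM tranylcypromine positive control for full effect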
* marks the source's active call; other numbers are inactive results; nt = no result shown. Sampled rows, rich in hits. Any-hit rate of the full collection: about 32%. Unless noted, no stated cut-off is given here; in the data, active means inhibition above about 30%; inactive means the rest.

SMILES | PostGolgi yeast | CYP2C9 inh | PostGolgi ctrl | CYP2C9 act | CYP2C19 act | CYP2C19 inhib
CS(=O)(=O)N(CC(=O)Nc1ccccc1C(=O)NCCc1ccccc1)c1ccc2c(c1)OCCO2 | -0.6 | 94.3* | -3.9 | 0.1 | 0.1 | 86.7*
Cc1ccnc(N2CCC(C(=O)Nc3nnc(C)s3)CC2)n1 | 7.4 | -5.3 | -1.7 | 1.1 | 1 | 4.9
Cc1ccc2cc(C#N)c(NCCCNC(=O)C3CCCO3)nc2c1 (stereo not drawn) | 22.7 | 24.1 | 2.3 | 0.8 | 0.8 | 22.0
O=C(CSc1nccn1-c1ccccc1)Nc1ccc2c(c1)OCO2 | -0.1 | 73.8* | 13.3 | 0.3 | 0.1 | 87.1*
COC(=O)c1ccc(NC(=S)N2CCN(Cc3cccc(C)c3)CC2)cc1 | -0.8 | -11.6 | 0.8 | 1.1 | 1.2 | -23.6
Cc1ccc(NC(=O)C2CC=CCC2C(=O)N2CCCCC2)cc1 (stereo not drawn) | 10.5 | 28.7 | -2.1 | 0.7 | 0.6 | 38.1
CSc1nc(Sc2ccccc2Cl)c2ccccc2n1 | -10.0 | -4.8 | 5.6 | 1 | 1.1 | -6.5
N#CC1(c2ccccc2)CCCN1C(=O)c1ccco1 (stereo not drawn) | 7.3 | 7.7 | 10.9 | 0.9 | 0.9 | 9.6
CCOC(=O)Cc1csc(NC(=O)c2c(-c3c(F)cccc3Cl)noc2C)n1 | -5.5 | 70.5* | 9.0 | 0.3 | 0.5 | 51.4*
CC(=O)Nc1cccc(-c2nnc(SCC(=O)N3CCCCC3)n2C)c1 | -0.2 | nt | -2.7 | nt | nt | nt
CN(C)S(=O)(=O)c1ccc(C(=O)OCC(=O)NC(=O)NCc2ccccc2)cc1 | -1.2 | -10.9 | 10.4 | 1.1 | 1.2 | -17.3
Cc1cccc(NC(=O)CN(C)S(=O)(=O)c2cccs2)c1 | 23.9 | 37.9 | -4.6 | 0.6 | 0.2 | 79.8*
C1CCCN(CCCCN2CCCCCC2)CC1 | -1.9 | 7.7 | 1.0 | 0.9 | 1 | -3.4
O=C(c1ccco1)[C@@H]1[C@@H]2C(=O)N(c3ccc(F)cc3)C(=O)[C@@H]2C2c3ccccc3C=CN21 (stereo partly drawn) | 5.2 | 14.6 | 2.8 | 0.9 | 0.9 | 5.3
COc1ccc(N2C(=O)C(Cl)=C(NCc3ccccc3)C2=O)cc1 | -0.8 | 95.6* | 13.2 | 0 | 0 | 99.4*
CCN1CCN(C(=O)c2cc3nc(-c4ccccc4)cc(C(F)(F)F)n3n2)CC1 | -2.8 | 3.3 | 15.3 | 1 | 0.9 | 13.9
CCOC(=O)N1CCC(NC(=O)c2ccc3c(=O)n4c(nc3c2)CCCC4)CC1 | -0.2 | 29.3 | 6.0 | 0.7 | 1 | 2.0
Nc1nnc(SCC(=O)N2CCc3ccccc32)n1-c1ccccc1 | 4.5 | -34.4 | 12.5 | 1.3 | 1.2 | -17.5
CC(=O)N(Cc1cc2c(C)cc(C)cc2[nH]c1=O)C1CCCCC1 | 20.0 | 62.7* | 4.4 | 0.4 | 0.7 | 30.2
COc1ccccc1NC(=S)NNC(=O)c1c(Cl)c(C)nn1C | 16.9 | 66.1* | -2.5 | 0.3 | 0.9 | 7.3
O=C1c2ccccc2C(=O)N1CCCn1nnc(-c2ccc(N3CCOCC3)cc2)n1 | 11.6 | 19.1 | 9.7 | 0.8 | 1.1 | -9.7
CC(C)COC(=S)Nc1ccccc1 | -8.7 | 23.2 | 1.6 | 0.8 | 0.2 | 77.8*
CCCC(c1nnnn1Cc1cccs1)N1CCN(c2nc3ccccc3s2)CC1 (stereo not drawn) | 47.1* | 34.0 | 18.5 | 0.7 | 0.8 | 17.7
CCC(Sc1nncn1C)C(=O)Nc1ccccc1OC (stereo not drawn) | 1.1 | -24.3 | 3.6 | 1.2 | 1.2 | -18.6
O=C(CSCc1ccc(Cl)cc1)Nc1cccc(C(=O)Nc2ccccc2C(=O)O)c1 | -6.0 | 97.5* | 9.5 | 0 | 0.7 | 34.0
SMILES | PostGolgi yeast | CYP2C9 inh | PostGolgi ctrl | CYP2C9 act | CYP2C19 act | CYP2C19 inhib
CC1(C)CC(=O)C2=C(C1)NC(SCC(=O)Nc1ccccc1)=C(C#N)C2c1ccco1 (stereo not drawn) | -1.9 | 95.4* | -1.8 | 0 | 0 | 95.9*
Cc1cc(Oc2ccc(C#N)cc2)nc(NCc2ccccc2)n1 | 4.3 | 8.8 | 30.7* | 0.9 | 0.9 | 10.9
Cc1cc2cc(C)c3nnc(SCC(=O)N4CCCc5ccccc54)n3c2cc1C | -4.8 | 11.1 | 30.2* | 0.9 | 1 | 0.2
Cc1[nH]c(=O)[nH]c(=O)c1S(=O)(=O)N1CCCC1 | -0.5 | 6.3 | 1.9 | 0.9 | 0.9 | 10.5
NC(=O)Cn1nnc(-c2ccc(C(F)(F)F)cc2)n1 | 3.5 | 16.0 | 3.6 | 0.8 | 0.8 | 19.1
COc1ccc(NCC(=O)Nc2ccccc2C#N)cc1Cl | 1.1 | 59.0* | -0.7 | 0.4 | 0.1 | 94.9*
O=C(CCN1CCN(c2ccc(F)cc2)CC1)Nc1ccccc1F | -4.7 | 60.3* | -0.6 | 0.4 | 0.3 | 66.3*
Cc1ccc(OCc2n[nH]c(=S)n2C2CCCCC2)cc1 | -2.3 | 16.1 | 41.5* | 0.8 | 0.5 | 49.0
COc1ccc(-c2[nH]ncc2/C=C(\C#N)C(=O)NC2CC2)cc1 | 27.4 | 52.0* | 10.1 | 0.5 | 0.5 | 53.6*
COc1ccc(S(=O)(=O)NC2CCCCC2)cc1C | -0.7 | -201.6 | 17.9 | 3* | 0.4 | 60.0*
S=C(Nc1ccccc1)N1CCCCCC1 | -5.2 | 22.4 | 1.4 | 0.8 | 0.8 | 23.0
COc1ccc(OC)c(-c2cc(C(=O)NCc3ccco3)no2)c1 | 11.6 | -191.0 | 15.9 | 2.9* | 0.9 | 8.8
CCN(CC)S(=O)(=O)c1ccc(NCc2ccccc2)nc1 | -4.2 | 76.6* | 38.0* | 0.2 | 0.4 | 63.5*
CCn1nccc1C(=O)Nc1ccc(Cl)cc1Cl | 8.9 | 33.8 | 31.7* | 0.7 | 0.4 | 63.4*
COc1ccc(Nc2ncnc3c2oc2ccccc23)cc1 | -7.8 | 33.7 | 8.7 | 0.7 | 0.5 | 54.6*
CC(C)CC(c1nnnn1Cc1ccco1)N1CCN(C2CCCC2)CC1 (stereo not drawn) | -1.8 | -3.1 | -1.2 | 1 | 1 | 3.7
CCCn1c(=O)c2c(c3ccccc31)OC(C)C(=O)N2 (stereo not drawn) | 15.1 | -33.2 | 9.4 | 1.3 | 1 | -3.2
COc1ccc(C)cc1S(=O)(=O)Nc1ccccc1 | -6.7 | 38.2 | 5.8 | 0.6 | 0.8 | 23.9
CCCn1c(SCCc2ccccc2)nc2c1c(=O)[nH]c(=O)n2C | 1.5 | 58.6* | 20.0 | 0.4 | 0.5 | 50.2*
Cc1cc(C)c(S(=O)(=O)N(CC(=O)N2CCOCC2)C2CCCCC2)c(C)c1 | 1.6 | 75.0* | 11.5 | 0.3 | 0.6 | 36.6
COc1ccc(OC)c(S(=O)(=O)Nc2ccc(CC(=O)O)cc2)c1 | -21.8 | 2.0 | 1.4 | 1 | 1 | -2.6
COc1ccccc1S(=O)(=O)Cc1ccc(C(=O)NCc2cccs2)o1 | 1.3 | 6.0 | 6.5 | 0.9 | 0.9 | 6.8
COc1ccc(N2CCN(c3oc(COc4ccc(Cl)cc4)nc3C#N)CC2)cc1 | -2.1 | 50.1* | 5.9 | 0.5 | 0.6 | 35.1
